Compound activity deposited in PubChem BioAssay by several laboratories.
Compounds with a hit are over-represented: about 4.7% of the library has one in this group of screens.
KLK7 zymogen act: activators of human kallikrein-7 zymogen | P49862 | purified proKLK7, EDANS-DABCYL substrate fluorescence; 100% is mature enzyme control, 0% vehicle | activation, % at 7 µM | 370,000 compounds, 0.9% hits | AID 652039;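 active = activation above the mean of all tested compounds plus 3 SD, computed per campaign excluding outliers beyond control limits, cut at about 13% in these data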
Target sequence (P49862 whole entry, looked up): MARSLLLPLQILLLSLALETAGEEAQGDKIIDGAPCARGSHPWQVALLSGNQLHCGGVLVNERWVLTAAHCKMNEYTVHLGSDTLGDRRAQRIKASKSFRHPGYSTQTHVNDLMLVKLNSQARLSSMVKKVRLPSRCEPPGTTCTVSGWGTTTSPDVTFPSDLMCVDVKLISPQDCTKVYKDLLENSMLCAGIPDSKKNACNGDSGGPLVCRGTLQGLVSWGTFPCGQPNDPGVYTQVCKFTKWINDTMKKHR
rCAG binder: binds r(CAG) RNA repeats; r(CAG) RNA repeat, TO-PRO-1 dye displacement fluorescence; inhibition, % at 3 µM; 370,000 compounds, 1.3% hits;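 active = inhibition above the plate cutoff, the mean of all test compounds on that plate plus 3 SD, cut at about 35% in these data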;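 also: 0% = DMSO alone and 100% = 100 µM mitoxantrone as full dye displacement; higher means more dye released from RNA so lower well fluorescence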
MPTP inh: inhibitors of mitochondrial permeability transition pore. isolated mouse mitochondria, Ca2+ swelling absorbance, 30 min. inhibition, % at 10 µM. 360,000 compounds, 1.4% hits. AID 602449;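 active = inhibition of 50% or more, scaled per plate between neutral and stimulator controls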;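 also: 0% = DMSO wells given calcium and 100% = 1 mM EGTA wells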
Pemphigus Ab inh: inhibitors of pemphigus antibody binding to human desmoglein-3; P32926; DSG3-coupled beads, scFv-anti-DSG3-GFP binding, flow cytometry; active compounds read low; binding (percent of control), % at 10 µM; 310,000 compounds, 0.48% hits;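 active = binding more than 3 SD below its plate's average and above zero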;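 also: hits lower antibody fragment binding to DSG3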
ADAM17 inh: inhibitors of human ADAM17. 370,000 compounds, 0.83% hits. P78536. AID 720648. recombinant ADAM17, EDANS/DABCYL FRET peptide cleavage. inhibition, % at 6.95 µM;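 active = inhibition above the mean of compounds lying between control limits plus 3 SD, set per campaign, cut at about 8.5% in these data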;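 also: 0% = DMSO-only wells as the low control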
ADAM10 inh: inhibits human ADAM10 | O14672 | recombinant ADAM10, EDANS/DABCYL FRET peptide cleavage, 3 h | inhibition, % at 7 µM | 370,000 compounds, 0.62% hits;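 active = inhibition above a per-campaign cutoff equal to the mean of compounds falling between control-based bounds plus 3 SD, cut at about 20% in these data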;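 also: 0% = DMSO wells while the 100% control is not disclosed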
An asterisk follows results filed as active; i = inactive; . = no result shown.

SMILES | KLK7 zymogen act | rCAG binder | MPTP inh | Pemphigus Ab inh | ADAM17 inh | ADAM10 inh
Cc1ccc(S(=O)(=O)CC(=O)c2cc3cccc(C)c3oc2=O)cc1 | 1 | 9 | -1 | 49* | -1 | -16
CCN(C(=O)c1cc2c(=O)n3ccccc3nc2s1)C1CCCCC1 | 12 | -4 | 0 | 116 | -399 | i
Cc1ccc(/C=C/c2nnc(-c3cccs3)o2)cc1 | 1 | 4 | 1 | 70* | -18 | -60
COc1ccc(-c2c(-c3ccc4c(c3)OCO4)c3ccccc3n2C)cc1 | -11 | 8 | 1 | 105 | -21 | -76
CCOC(=O)C1CSCCS(=O)(=O)N1Cc1ccc(Br)cc1 (stereo not drawn) | 0 | 0 | . | . | -3 | -12
COc1cccc(CNc2cc(C)ccn2)c1O | -1 | -1 | 2 | 117 | -1 | 1
Cc1ccc(NC(=O)CSc2nnc(NC(=O)c3ccco3)s2)cc1 | 0 | 1 | -1 | 5.9* | -3 | -10
CCC1(C(=O)c2ccc(Cl)cc2)C2c3ccccc3OC(=O)C21C(=O)Nc1ccccc1 (stereo not drawn) | 0 | 40* | 41 | . | 1 | 9
N#CCSc1nc(-c2ccccc2)cs1 | 0 | -3 | 1 | . | -1 | -2
O=C(C1CCCC1)N1CCC(CC2CC(c3cccc(Br)c3)=NO2)(C(=O)NCC2CCCCC2)CC1 (stereo not drawn) | 1 | 13 | 2 | 103 | 5 | 6
CS(=O)(=O)c1cnc(-c2ccccc2)nc1Sc1ccc(F)cc1 | 0 | 3 | 1 | 64* | -2 | -1
Cc1cccc(C)c1OCc1cc(C(=O)N2CCC(c3ccccc3)CC2)no1 | 0 | 2 | 0 | . | 6 | 8
O=C(c1ccccc1NS(=O)(=O)c1ccc([N+](=O)[O-])cc1[N+](=O)[O-])N1O[C@@H]2C=C[C@H]1C2 | 0 | 35* | 2 | 96 | -16 | -60
CCCC(NC(=O)CCc1c(C)c2cc3c4c(oc3c(C)c2oc1=O)CCCC4)C(=O)O (stereo not drawn) | 8 | 36* | 0 | 100 | -121 | -305
O=C1Nc2ccccc2/C1=N\N=C\C1=C(N2CCOCC2)C(=C\c2ccccc2)/CC1 | 0 | 9 | 17 | 80* | -3 | -7
C[C@@H]1CC=C[C@H]2[C@H]1C(=O)N(Cc1ccccc1)[C@H]2c1ccc(-c2ccc(F)cc2)cc1F | 1 | 9 | 1 | 102 | -5 | -8
CSCCC(NC(=O)C1CCC(C)CC1)C(=O)OCC(=O)c1ccc(Cl)cc1 (stereo not drawn) | 0 | -2 | -1 | 3.8* | -1 | -6
CC(=O)Nc1ccc(NC(=O)c2ccc(S(=O)(=O)N(C)c3ccccc3)cc2)cc1 | 8 | 9 | -2 | . | 0 | -2
N=C(N)c1ccc(N=Nc2c(O)ccc3c2[nH]c2ccccc23)cc1 | -1 | 26 | 5 | 69* | -2 | -11
COC(=O)[C@]12C[C@H](CC(=O)NCc3ccccc3)C(=O)N(Cc3ccccc3)C1=C[C@H](C(C)C)O[C@@H]2C1CC1 | -1 | 1 | . | . | 5 | 5
CCCCNC(=S)Nc1ccccc1Cc1ccccc1 | 0 | 12 | 0 | 96* | -2 | 10
Cn1c(=O)c2ccccc2n2c(CCl)nnc12 | 0 | 0 | -1 | 27* | -1 | 0
CN1C(=O)[C@@]2(O[C@H]3C=CC=CN3C3=C2C(=O)CCC3)c2cc([N+](=O)[O-])ccc21 | 0 | 5 | . | . | 1 | 7
C=CCNC(=O)c1ccccc1NC(=O)c1ccc(Cl)c(S(=O)(=O)Nc2ccccc2)c1 | 0 | 19 | 4 | 81 | 7 | 27*
O=C(NCc1ccccc1)C1CCN(S(=O)(=O)c2cccc3cccnc23)CC1 | 0 | 2 | -1 | 90* | -5 | 5
SMILES | KLK7 zymogen act | rCAG binder | MPTP inh | Pemphigus Ab inh | ADAM17 inh | ADAM10 inh
CC(C)(C)n1nnnc1CN(Cc1ccco1)Cc1cc2cc3c(cc2[nH]c1=O)OCO3 | 28* | 5 | -1 | 101 | -179 | i
CCc1ccc(/C=C2\Oc3cc(OS(C)(=O)=O)ccc3C2=O)cc1 | 0 | 4 | 1 | 93 | -3 | -12
O=C(NCc1cccnc1)c1ccc(-c2ccc(Cl)cc2)o1 | 0 | -1 | 2 | 58* | -20 | -66
Cc1cc(=O)oc2c3c(ccc12)OC/C3=N/N | -8 | 41* | 2 | 97 | -324 | i
O=C(Nc1ccccc1Cl)c1ccc(Cl)cc1Cl | 0 | 0 | -2 | 106 | -2 | -1
CC(=O)c1c(C)[nH]c(C(=O)Nc2cccc(C#N)c2)c1C | 0 | 2 | 3 | . | 5 | -4
COc1ccccc1NS(=O)(=O)c1cc(NC(=O)c2cccs2)ccc1N1CCCCC1 | -7 | 14 | 1 | 102 | 4 | 7
Cc1cc(NC(=O)CSc2nnc(-c3c[nH]c4ccccc34)n2-c2ccc(F)cc2)no1 | 0 | 3 | 1 | 14* | -1 | -3
CC(O)CC(=O)NOCc1ccccc1 (stereo not drawn) | -1 | 2 | 0 | 108 | 2 | -13
Nc1ccccc1C(=O)NNC(=O)C(=O)/C=C(\O)c1ccccc1 | -1 | 24 | -1 | 92 | -40 | -54
COc1ccccc1NC(=O)c1ccc(-n2ccnc2)c([N+](=O)[O-])c1 | 0 | 3 | 1 | 66* | 0 | -6
COc1cc(Cl)c(C)cc1NC(=O)CN1CCN(C(=O)c2cccs2)CC1 | 1 | -1 | -1 | 107 | 1 | -2
CCOC(=O)CC(=O)CSc1nccc(-c2cccnc2)n1 | 1 | 5 | 2 | 101 | -2 | -7
COC1=CC(=O)OC(c2cccc([N+](=O)[O-])c2)C1 (stereo not drawn) | 1 | 1 | -2 | . | -5 | -10
COc1ccc2c(c1)c(=O)oc1cc(OCC(=O)NCC3CCC(C(=O)O)CC3)ccc12 (stereo not drawn) | -1 | 2 | -1 | -19* | -44 | -185
O=c1c2ccccc2sn1-c1ccc(S(=O)(=O)N2CCCC2)cc1 | 0 | 9 | 0 | 62* | 6 | 6
COc1ccc(C2CC(=O)C(c3cccc(C)c3)=CN2Cc2ccccc2)cc1 (stereo not drawn) | -2 | 3 | . | . | -1 | -9
C/C(=N\Nc1ccc(S(N)(=O)=O)cc1[N+](=O)[O-])c1ccccc1O | 0 | 10 | 3 | 72* | -3 | 2
O=C(O)CNC(=O)c1ccc(NC(=O)/C(=C/c2ccccc2)NC(=O)c2ccco2)cc1 | 0 | 1 | 0 | 115 | -2 | -44
CC(NC1=CC(=O)c2cccnc2C1=O)C(O)c1ccccc1 (stereo not drawn) | 4 | 5 | 0 | 85 | -27 | -96
Cc1ccc(Oc2ccc(Cl)cc2N)cc1 | 0 | 6 | 1 | 105 | 2 | 2
O=C(Nc1ccccc1Cl)c1cccs1 | 0 | -4 | -3 | 106 | -1 | -4
O=C(O)Cn1c2c(c3ccccc31)CSc1ccc(Cl)cc1-2 | -1 | 58* | 0 | 107 | -8 | -14
